Hits are enriched below; roughly 4.2% of the tested compounds scored in any of these assays.
GDH-TPI counter-1 = GDH-TPI coupled enzyme inhibition counter-screen | GDH-TPI coupled enzyme counterscreen, NADH absorbance | inhibition, % at 4.8 µM | 1.2% of 360,000 active;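 note: 0% = DMSO wells and 100% = wells lacking the enzyme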
CCHFV vOTU inh = CCHFV vOTU protease inhibition; Pep-AMC fluorescence; inhibition, % at 11.5 µM; 0.55% of 370,000 active; AID 651958; note: 0% = vehicle wells with enzyme and 100% = no enzyme wells
RecA intein inh = Mtb RecA intein splicing inhibition | 0.75% of 290,000 active | inhibition, % (test concentration not listed) | AID 2221 | cell-free RecA intein splicing, fluorescence; in the data active = inhibition above about 30%;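 note: 0% = vehicle wells and 100% = reference inhibitor control wells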
Target sequence (P9WHJ3 whole entry, looked up): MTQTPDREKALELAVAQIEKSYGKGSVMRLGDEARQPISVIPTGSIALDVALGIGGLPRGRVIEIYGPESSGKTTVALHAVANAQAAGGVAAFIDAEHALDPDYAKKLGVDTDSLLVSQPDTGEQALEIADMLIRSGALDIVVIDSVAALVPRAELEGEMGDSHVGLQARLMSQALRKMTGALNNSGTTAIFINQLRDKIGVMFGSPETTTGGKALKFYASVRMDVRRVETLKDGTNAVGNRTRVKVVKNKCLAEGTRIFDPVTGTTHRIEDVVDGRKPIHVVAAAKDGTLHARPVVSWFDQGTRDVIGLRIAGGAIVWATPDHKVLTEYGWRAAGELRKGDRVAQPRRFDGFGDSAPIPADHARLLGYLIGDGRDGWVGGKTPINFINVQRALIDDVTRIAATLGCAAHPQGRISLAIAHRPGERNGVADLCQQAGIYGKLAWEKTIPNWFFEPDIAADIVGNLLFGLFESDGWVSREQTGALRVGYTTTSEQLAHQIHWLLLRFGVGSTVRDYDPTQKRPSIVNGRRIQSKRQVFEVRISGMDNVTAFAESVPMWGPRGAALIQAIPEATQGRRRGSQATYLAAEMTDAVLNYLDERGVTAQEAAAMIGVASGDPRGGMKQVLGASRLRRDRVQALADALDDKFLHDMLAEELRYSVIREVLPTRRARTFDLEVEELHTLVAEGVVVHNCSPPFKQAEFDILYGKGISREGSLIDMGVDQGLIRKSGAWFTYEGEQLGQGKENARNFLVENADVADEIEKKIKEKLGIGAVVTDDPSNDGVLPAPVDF
FBA Mtb inh = Mtb fructose-bisphosphate aldolase inhibition; P9WQA3; purified M. tuberculosis FBA, fluorescence read-out; inhibition, % at 1 µM; 2.3% of 360,000 active; AID 588726; in the data active = inhibition above about 27%;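 note: 0% = vehicle and 100% = reference inhibitor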
Mtb FBA inh conf = Mtb FBA inhibition, confirmed. shares compounds with FBA Mtb inh. purified M. tuberculosis FBA, fluorescence read-out. inhibition, % at 1 µM. 78% of 5,600 active; in the data active = inhibition above about 27%;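 note: 0% = vehicle wells and 100% = reference inhibitor wells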
GDH-TPI counter-2 = inhibits GDH-TPI coupling enzymes, flagging Mtb FBA hits. shares compounds with FBA Mtb inh. GDH-TPI coupled enzyme counterscreen, fluorescence. inhibition, % at 1 µM. 81% of 5,600 active; in the data active = inhibition above about 10%
GDH-TPI DR = inhibits GDH-TPI coupling enzymes in dose response; GDH-TPI coupled enzyme assay, fluorescence, artifact counterscreen; shares compounds with FBA Mtb inh; 79% of 170 active; IC50, µM; call rule not given here
Active calls of the source: *; x = not tested or not shown; + = active, no number; ! = a repeat was not active. Cut-off read from the data, not from the text of the source, unless noted: active = inhibition above about 30%; inactive = the rest.

SMILES	GDH-TPI counter-1	CCHFV vOTU inh	RecA intein inh	FBA Mtb inh	Mtb FBA inh conf	GDH-TPI counter-2	others
Cc1ccc2nc(-c3ccc(NC(=S)NCC(C)(C)CN(C)C)cc3)sc2c1	2.0	-47.8	x	76.8*	68.7*	53.0*
CCOc1ccc(NS(=O)(=O)c2ccc(C(=O)N(C)CC(=O)Nc3ccccc3Br)cc2)cc1	-0.5	-2.5	x	-0.9	x	x
COc1ccc2nc(NCCNC(=S)NCCCN3CCOCC3)c(C#N)cc2c1	-1.9	-24.3	-228.6	7.8	x	x
N#Cc1nn(-c2ccccc2)nc1N1CCCCC1	11.7	-17.9	10.3	38.3*	129.4*	106.0*
CS(=O)(=O)c1ccc2nc(NC(=O)c3cccc(NS(=O)(=O)c4ccc(F)c(F)c4)c3)sc2c1	9.8	6.6	-1.3	29.0*	150.6*	138.8*
C[C@@H](C(=O)OCC(=O)c1ccccc1)N1C(=O)C2CCCCC2C1=O (some centres undefined)	-0.3	2.5	x	-1.5	x	x
CCOc1ccc(NC(=O)CN(C)C(=O)c2ccc(OCC(=O)N3CCOCC3)c(OC)c2)cc1OCC	-3.9	3.2	x	-0.7	x	x
Cc1nc2sc(C(=O)NCc3ccncc3)c(N)c2c(C)c1Cl	x	-5.1	x	x	x	x
Cc1c(/C=N\NC(=O)c2ccc([N+](=O)[O-])cc2)cnn1C	7.0	-6.0	-2.7	-0.9	x	x
O=c1cc(-c2ccccc2)nc2cc(-c3ccc(F)cc3)[nH]n12	3.1	-9.2	0.9	44.4*	-0.5	-3.2
CCC(C)(C)C(=O)Nc1ncc(S(=O)(=O)c2ccc([N+](=O)[O-])cc2)s1	-3.5	10.5	-0.2	75.8*	3.5	-1.1
Fc1cc(F)c2nc(Nc3nc4cc5c(cc4s3)OCO5)sc2c1	10.6	-9.1	-0.2	32.4*	84.4*	66.1*
COc1ccccc1N1CCN(C(=O)c2cc3c(s2)-c2ccccc2OC3)CC1	13.5	-0.4	6.9	7.6	x	x
C[C@H]1CN([C@@H](C)CO)C(=O)CCCn2cc(nn2)CO[C@@H]1CN(C)C(=O)Nc1ccc(-c2cccs2)cc1	x	6.4	x	8.3	x	x
O=C(CC1S/C(=N/N=C/c2c[nH]c3ccc(OCc4ccccc4)cc23)NC1=O)Nc1ccccc1 (centres undefined)	27.6	10.2	-1.7	-3.1	x	x
COc1ccc(-c2nc3ncccn3c2Br)cc1	14.2	-60.0	-4.1	49.1*	+	186.5*
CCCCn1c2nc3ccccc3nc2c2c(=N)oc(C)nc21	1.7	-46.5	x	31.0*	35.2*	25.5*
O=C(CCCN1C(=O)S/C(=C\c2ccccc2)C1=O)NNC(=O)c1ccccc1O	12.9	-14.6	1.5	-6.2	x	x
CC(C)(CCc1ccccn1)C(=O)CCCc1ccccn1	0.9	0.9	x	-2.8	x	x
CCc1ccccc1S(=O)(=O)c1c(C)cc(C)nc1Cl	8.0	-2.2	2.8	3.4	x	x
COc1ccc(-c2cn3cccnc3n2)cc1NC(=O)c1cccs1	19.2	1.1	0.6	18.4	x	x
COc1cc(C2c3c([nH]c(=O)[nH]c3=O)Nc3ccc4ccccc4c32)cc(OC)c1OC (centres undefined)	0.3	-0.6	4.7	33.9*	90.5*	74.5*
COC(=O)c1ccc(C(=O)OC)c(NC(=O)/C=C/C(=O)O)c1	0.0	-121.3	-3.7	57.4*	52.3*	50.0*
Nc1nc2ccccc2cc1S(=O)(=O)c1ccccc1	-2.5	-59.3	0.1	51.3*	115.7*	98.0*
CNC(=S)Nc1ccc(-c2nc3ccc(C)cc3s2)cc1	19.9	-16.3	-1.8	92.9*	45.0*	31.7*
SMILES	GDH-TPI counter-1	CCHFV vOTU inh	RecA intein inh	FBA Mtb inh	Mtb FBA inh conf	GDH-TPI counter-2	others
CC(=O)Nc1cccc(-c2cn3ccccc3n2)c1	7.6	-3.0	-0.6	43.0*	39.9*	41.3*
CC(C)c1cc(Cn2c3ccccc3c(=O)n2C(C)C)on1	x	-13.4	x	102.9*	+	+
COCCNC(=S)Nc1ccc2nc(N3CCCC3)cc(C)c2c1	16.7	-22.6	-11.6	5.3	x	x
COc1ccc(/C=C(\NC(=O)c2ccc(C)cc2)C(=O)N2CCCCC2)cc1	10.3	9.3	-0.4	0.0	x	x
COc1cc2c(cc1OC)C(C)N(C(=O)c1cc3c(s1)-c1ccccc1OC3)CC2 (centres undefined)	18.8	-30.4	12.3	58.8*	36.7*	32.6*
COc1cc(Cl)cc(/C=N\NC(=O)c2ccc3c(c2)OCO3)c1O	29.2	5.7	x	27.2*	135.2*	113.9*
COc1ccccc1C(CNC(=O)c1cc(S(=O)(=O)N2CCOCC2)ccc1C)N1CCCC1 (centres undefined)	1.9	-1.5	x	1.9	x	x
Cc1ccc2nc(-c3ccc(S(=O)(=O)N4CCCCC4)cc3)cn2c1	0.3	-35.1	1.1	52.9*	45.2*	39.1*
CCCCN(C)CCNC(=O)c1cc2c(=O)[nH]c3ccccc3c2n1C	5.0	15.8	-0.7	14.5	x	x
CCN(CC)CCCNC(=O)CCC(=O)Nc1ccc2nc(N3CCCCC3)cc(C)c2c1	6.9	-54.2	-8.4	107.9*	87.5*	94.5*
COC(=O)[C@H](C(C)C)N1CCc2nnn(CC3CCCCC3)c2-c2ccccc2S1(=O)=O	x	13.4	x	x	x	x
COc1ccccc1-c1oc2ccccc2c1C#CCCO	20.2	-10.8	x	65.2*	6.5	4.5
Cc1sc(-c2cccnc2)nc1OC(=O)C1CC1	7.4	3.7	-2.6	28.1*	+	+
CSc1nc2ncc3c(n2n1)CC1c2ccccc2CCN1C3=O (centres undefined)	10.1	-19.1	-13.7	53.5*	75.9*	58.0*
O=C(Nc1nccs1)c1ccccc1N=Cc1ccccc1	11.3	-100.5	-6.7	87.5*	-1.7	3.5
C#CCOCCOCCOCCNc1nc(N2CCN(C(=O)[C@H](CCCCN)n3cc(CCCC)nn3)CC2)nc(N2CCN(C(=O)[C@H](CCCCN)n3cc(CCC(=O)O)nn3)CC2)n1	-8.1	-8.6	x	2.1	x	x
CC1(C(=O)N(CC(=O)NC2CCCC2)C2CCCC2)CC(=O)N=C2C=CC=CN21 (centres undefined)	25.0	-98.5	-2.6	110.3*	-1.0	-5.3
COc1ccc(OCc2cc(C(=O)NCc3cccc(C)n3)no2)c(Cl)c1	3.0	10.9	1.0	-1.2	x	x
COc1ccccc1CNC(=O)CN1C(=O)COc2ccc(S(=O)(=O)N3CCCCC3)cc21	8.6	-2.4	3.6	-1.6	x	x
Cc1ccc(N2N=C(c3ccc(Br)cc3)CCC2=O)cc1	3.0	16.0	-2.4	0.3	x	x
Cc1cccc(N2CCc3c2nc2ccccc2c3N)c1	9.5	-36.0	-1.6	69.7*!	52.0*	37.2*
C[C@@H]1CCN(C2CC2)S(=O)(=O)c2c(cccc2N2CCC[C@H]2CO)O1	x	-6.7	x	x	x	x
COc1cc(/C=N/N(c2ccccc2)c2ccccc2)ccc1O	17.8	-0.7	17.1	23.3	x	x
COCCNc1nnc(SC(C)C(=O)Nc2ccc(-c3nc4ccc(C)cc4s3)cc2)s1 (centres undefined)	29.5	-16.6	1.0	39.9*	+	+

Screening results as filed in PubChem.
